PubChem BioAssay (NCI)
Compounds without any hit were thinned out: in the full panel of roughly 83,000, 20% have a hit.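 For each line, cells grew in 96-well plates with the test compound present at a single concentration for 48 hours.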 Calls of active or inactive are those of the source. The calls were made as follows: active = growth percent below 10; inactive = the rest.

Tests used:
Test in all cases: NCI-60 one-dose screen, 48 h (100 = growth as untreated, 0 = no growth, -100 = all killed)
Conditions in all cases: 10 µM unless noted
[1] = system: NCI-H23 lung
[2] = system: NCI-H226 lung
[3] = system: NCI-H322M lung
[4] = system: HOP-62 NSCLC
[5] = system: NCI-H460 lung
[6] = system: HOP-92 NSCLC
[7] = system: NCI-H522 lung
[8] = system: A549/ATCC NSCLC
[9] = system: 786-0 renal
[10] = system: COLO 205 colon

Measured: growth

CNCc1ccccc1CN(CC(=O)Nc1ccc2c(c1)CC1(C2)C(=O)Nc2ncccc21)C(=O)C(C)(C)C (stereo not given)
inactive: [1] 103% | [2] 95% | [3] 100% | [4] 102% | [5] 106% | [6] 104% | [7] 93.5% | [8] 103% | [9] 107% | [10] 102%

CCc1oc2ccccc2c1C(=O)c1cc(I)c(O)c(I)c1
inactive: [1] 58.5% | [2] 74.8% | [3] 98.3% | [4] 108% | [5] 21.6% | [6] 53.2% | [7] 30% | [8] 40.3% | [9] 62% | [10] 104%

COc1ccc(C2C3CCc4ccccc4C3=NN2C(=O)c2cc(OC)c(OC)c(OC)c2)cc1O (stereo not given)
inactive: [1] 98% | [2] 89.1% | [3] 86.2% | [4] 92.8% | [5] 108% | [6] 84.2% | [7] 81.8% | [8] 102% | [9] 106% | [10] 113%

OC(c1cc2c(Cl)cc(Cl)cc2c2cc(C(F)(F)F)ccc12)C1CCCCN1 (stereo not given)
active: [1] -77.5% | [2] -66% | [3] -69.7% | [4] -90% | [5] -73.6% | [6] -88.8% | [7] -83.9% | [8] -80.9% | [9] -67.6% | [10] -88.3%

NC(N)=N/N=C\c1cccc(OCc2ccccc2)c1
active: [10] -70.9%
inactive: [1] 79.5% | [2] 86.2% | [3] 91.7% | [4] 79.6% | [5] 95.3% | [6] 40.9% | [7] 61.8% | [8] 87.9% | [9] 79.6%

COc1cc(/C=C/C(=O)c2c(C)nc3ccccc3c2C)ccc1OCCCOc1cc2c(cc1OC)C(=O)N1CCC[C@H]1C=N2
active: [1] -19.5% | [2] -4.56% | [3] -58.6% | [4] -6.66% | [5] -61% | [6] -45.1% | [7] -56.9% | [8] 2.42% | [9] -47.9% | [10] -85.9%

COc1ccc(C2=NN(C=O)C(c3ccc(OS(=O)(=O)c4ccc(C)cc4)c(OC)c3)C2)cc1 (stereo not given)
inactive: [1] 37.8% | [2] 67.4% | [3] 99.9% | [4] 61.3% | [5] 62.8% | [6] 32.8% | [7] 21.3% | [8] 42.6% | [9] 78.1% | [10] 63.3%

SCc1ccc(CS)cc1
inactive: [1] 106% | [2] 109% | [3] 98.2% | [4] 102% | [5] 108% | [6] 77.2% | [7] 108% | [8] 110% | [9] 98.1% | [10] 116%

CC(C)N=C1CCCC1C(=S)SSC(=S)C1CCCC1=NC(C)C (stereo not given)
active: [7] 8.07%
inactive: [1] 75.5% | [2] 90.6% | [3] 86.7% | [4] 24.5% | [5] 47.5% | [6] 103% | [8] 71.1% | [9] 91.4% | [10] 88.8%

O=C(Nc1cccc(Cl)c1)Nc1cc(C(F)(F)F)ccc1Cl
active: [1] -12.3% | [5] -34.6% | [6] -20.3% | [7] -26.9% | [9] 8.47% | [10] -28.2%
inactive: [2] 20.8% | [3] 30.8% | [4] 41.3% | [8] 11.3%

O=C1OCC2=C1C(c1ccc(Cl)c(Cl)c1)c1cc3c(cc1N2CCO)CCC3 (stereo not given)
active: [5] 5.49% | [7] -14.8% | [10] 6.1%
inactive: [1] 31.5% | [2] 24% | [3] 42% | [4] 38.9% | [6] 82% | [8] 21.6% | [9] 27.5%

CCC(C)C1NC(=O)c2nc(oc2-c2ccccc2)-c2csc(n2)-c2csc(n2)-c2nc(oc2C)-c2coc(n2)CNC(=O)C(C(C)CC)NC1=O (stereo not given)
active: [1] -68.2% | [2] -55.8% | [3] -98.9% | [4] -57% | [5] -81.4% | [6] -83.3% | [7] -74.7% | [8] -76.6% | [9] -73.1% | [10] -77.3%

O=C1/C(=C\c2cccn2Cc2ccc(Cl)cc2)c2ccccc2N1c1c(Cl)cccc1Cl
inactive: [1] 86.3% | [2] 59.3% | [3] 68.6% | [4] 98.6% | [5] 94% | [6] 74.8% | [7] 76.6% | [8] 67.2% | [9] 81.7% | [10] 93.6%
